Measurements: PubChem BioAssay (NCI)
Compounds without any hit were thinned out: in the full panel of roughly 83,000, 20% have a hit.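 Percent growth is the endpoint: 0 to 100 indicates growth inhibition (40 means 60% inhibition), 0 means no net growth, and negative values indicate cell death.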 A number with no mark means an inactive call. Activity calls are given as the source filed them. How the source made its calls: active means growth percent below 10; inactive means the rest.

What was measured:
Experiment in all cases: NCI-60 one-dose screen, 48 h (100 = growth as untreated, 0 = no growth, -100 = all killed)
Details in all cases: 10 µM unless noted
SR leukemia = tested on: SR leukemia
RPMI-8226 leukemia = tested on: RPMI-8226 leukemia
OVCAR-8 ovarian = tested on: OVCAR-8 ovarian
OVCAR-5 ovarian = tested on: OVCAR-5 ovarian
OVCAR-4 ovarian = tested on: OVCAR-4 ovarian
SK-OV-3 ovarian = tested on: SK-OV-3 ovarian
IGROV1 ovarian = tested on: IGROV1 ovarian
OVCAR-3 ovarian = tested on: OVCAR-3 ovarian
HS 578T breast = tested on: HS 578T breast
NCI/ADR-RES ovarian = tested on: NCI/ADR-RES ovarian
T-47D breast = tested on: T-47D breast
BT-549 breast = tested on: BT-549 breast
MDA-MB-435 melanoma = tested on: MDA-MB-435 melanoma
SW-620 colon = tested on: SW-620 colon
MCF7 breast = tested on: MCF7 breast
HCT-116 colon = tested on: HCT-116 colon
KM12 colon = tested on: KM12 colon
HCC-2998 colon = tested on: HCC-2998 colon

## C=C1C(=O)O[C@H]2[C@H]1CC/C(COC(=O)CCCCCC(=O)OC/C1=C/CC[C@@]3(C)O[C@H]3[C@H]3OC(=O)C(=C)[C@@H]3CC1)=C\CC[C@@]1(C)O[C@@H]21
SR leukemia
  growth: 3.39% (active)
RPMI-8226 leukemia
  growth: 1.08% (active)
OVCAR-8 ovarian
  growth: 12.2%
OVCAR-5 ovarian
  growth: 51.2%
OVCAR-4 ovarian
  growth: 37.2%
SK-OV-3 ovarian
  growth: 94.6%
IGROV1 ovarian
  growth: 7.45% (active)
OVCAR-3 ovarian
  growth: 1.8% (active)
HS 578T breast
  growth: 18.7%
NCI/ADR-RES ovarian
  growth: 46.9%
T-47D breast
  growth: 1.26% (active)
BT-549 breast
  growth: 35.7%
MDA-MB-435 melanoma
  growth: 30.8%
SW-620 colon
  growth: 8.05% (active)
MCF7 breast
  growth: 12.8%
HCT-116 colon
  growth: -37.3% (active)
KM12 colon
  growth: 62.8%

## CC(=O)N1c2ccccc2NC2=C(C(=O)N(C)C2(C)C)C1C (stereo not given)
SR leukemia
  growth: 16.7%
RPMI-8226 leukemia
  growth: 12.6%
OVCAR-8 ovarian
  growth: 65.8%
OVCAR-5 ovarian
  growth: 62.5%
OVCAR-4 ovarian
  growth: 55.2%
SK-OV-3 ovarian
  growth: 55.4%
IGROV1 ovarian
  growth: 39.6%
OVCAR-3 ovarian
  growth: 18.1%
HS 578T breast
  growth: 20.4%
NCI/ADR-RES ovarian
  growth: 102%
T-47D breast
  growth: 28.7%
BT-549 breast
  growth: 69.5%
MDA-MB-435 melanoma
  growth: -67.8% (active)
SW-620 colon
  growth: 24.2%
MCF7 breast
  growth: 16.4%
HCC-2998 colon
  growth: 60.8%
KM12 colon
  growth: 19.8%

## Cc1c2c(cc[n+]1Cc1ccccc1)c1ccc(OCC3CCCCC3)cc1n2CC1CCCCC1
SR leukemia
  growth: -57.7% (active)
RPMI-8226 leukemia
  growth: -45.2% (active)
OVCAR-8 ovarian
  growth: -90.1% (active)
OVCAR-5 ovarian
  growth: -95.5% (active)
OVCAR-4 ovarian
  growth: -94.3% (active)
SK-OV-3 ovarian
  growth: -53.4% (active)
IGROV1 ovarian
  growth: -70.6% (active)
OVCAR-3 ovarian
  growth: -100% (active)
HS 578T breast
  growth: -36.2% (active)
NCI/ADR-RES ovarian
  growth: 31.5%
T-47D breast
  growth: -74.1% (active)
BT-549 breast
  growth: -91% (active)
MDA-MB-435 melanoma
  growth: -84.9% (active)
SW-620 colon
  growth: -96.6% (active)
MCF7 breast
  growth: -92.3% (active)
HCT-116 colon
  growth: -98.3% (active)
KM12 colon
  growth: -99.9% (active)

## O=c1[nH]c(=O)[nH]c(=S)[nH]1
SR leukemia
  growth: 106%
RPMI-8226 leukemia
  growth: 106%
OVCAR-8 ovarian
  growth: 101%
OVCAR-5 ovarian
  growth: 102%
OVCAR-4 ovarian
  growth: 109%
SK-OV-3 ovarian
  growth: 111%
IGROV1 ovarian
  growth: 102%
OVCAR-3 ovarian
  growth: 119%
HS 578T breast
  growth: 99.3%
NCI/ADR-RES ovarian
  growth: 105%
T-47D breast
  growth: 98.9%
BT-549 breast
  growth: 103%
MDA-MB-435 melanoma
  growth: 103%
SW-620 colon
  growth: 102%
MCF7 breast
  growth: 97.8%
HCT-116 colon
  growth: 98.5%
KM12 colon
  growth: 102%

## O=C1Nc2ccccc2/C1=N/c1nc(-c2ccc(Cl)cc2)cs1
SR leukemia
  growth: 60.1%
RPMI-8226 leukemia
  growth: 39.3%
OVCAR-8 ovarian
  growth: 54.6%
OVCAR-5 ovarian
  growth: 98.9%
OVCAR-4 ovarian
  growth: 67.7%
SK-OV-3 ovarian
  growth: 57.8%
IGROV1 ovarian
  growth: 66.7%
OVCAR-3 ovarian
  growth: 64.9%
HS 578T breast
  growth: 71.6%
NCI/ADR-RES ovarian
  growth: 88.9%
T-47D breast
  growth: 43.4%
BT-549 breast
  growth: 63.8%
MDA-MB-435 melanoma
  growth: 72.4%
SW-620 colon
  growth: 68.5%
MCF7 breast
  growth: 52.6%
HCC-2998 colon
  growth: 86.4%
KM12 colon
  growth: 70.8%

## Cc1[nH]c(C(=O)Nc2ccccc2OCc2cccc(C(=O)NCCN)c2)c(Cl)c1Cl
SR leukemia
  growth: -15.8% (active)
RPMI-8226 leukemia
  growth: 30.1%
OVCAR-8 ovarian
  growth: 37.9%
OVCAR-5 ovarian
  growth: 104%
OVCAR-4 ovarian
  growth: 98.1%
SK-OV-3 ovarian
  growth: 108%
IGROV1 ovarian
  growth: 71.1%
OVCAR-3 ovarian
  growth: 76.4%
HS 578T breast
  growth: 92.6%
NCI/ADR-RES ovarian
  growth: 94.3%
T-47D breast
  growth: 46.5%
BT-549 breast
  growth: 97.2%
MDA-MB-435 melanoma
  growth: 69.1%
SW-620 colon
  growth: 3.75% (active)
MCF7 breast
  growth: 14.7%
HCC-2998 colon
  growth: 84.4%
KM12 colon
  growth: 64.1%

## NNC(=O)/C(=C\c1ccc([N+](=O)[O-])cc1)CC(=O)c1ccc(Cl)c(Cl)c1
SR leukemia
  growth: 86.7%
RPMI-8226 leukemia
  growth: 91.7%
OVCAR-8 ovarian
  growth: 90.9%
OVCAR-5 ovarian
  growth: 87.8%
OVCAR-4 ovarian
  growth: 80%
SK-OV-3 ovarian
  growth: 99.9%
IGROV1 ovarian
  growth: 70%
OVCAR-3 ovarian
  growth: 97.2%
HS 578T breast
  growth: 88.4%
NCI/ADR-RES ovarian
  growth: 84.9%
T-47D breast
  growth: 77.1%
BT-549 breast
  growth: 110%
MDA-MB-435 melanoma
  growth: 96.9%
SW-620 colon
  growth: 86%
MCF7 breast
  growth: 73.8%
HCC-2998 colon
  growth: 93.5%
KM12 colon
  growth: 95.2%

## O=C(N/N=C/c1ccncc1)c1ccccc1Nc1cccc(C(F)(F)F)c1
SR leukemia
  growth: 4.74% (active)
RPMI-8226 leukemia
  growth: 52.3%
OVCAR-8 ovarian
  growth: 79.1%
OVCAR-5 ovarian
  growth: 89.5%
OVCAR-4 ovarian
  growth: 66%
SK-OV-3 ovarian
  growth: 86.4%
IGROV1 ovarian
  growth: 86.8%
OVCAR-3 ovarian
  growth: 64.7%
HS 578T breast
  growth: 103%
NCI/ADR-RES ovarian
  growth: 70.7%
T-47D breast
  growth: 58.2%
BT-549 breast
  growth: 69.3%
MDA-MB-435 melanoma
  growth: 112%
SW-620 colon
  growth: 95.7%
MCF7 breast
  growth: 104%
HCT-116 colon
  growth: 69.2%
KM12 colon
  growth: 77.8%

## S=c1[nH]cccc1-c1nnc2n1Nc1nc3ccc(Cl)cc3cc1CS2
SR leukemia
  growth: 85.6%
RPMI-8226 leukemia
  growth: 98.1%
OVCAR-8 ovarian
  growth: 102%
OVCAR-5 ovarian
  growth: 95.3%
OVCAR-4 ovarian
  growth: 101%
SK-OV-3 ovarian
  growth: 94.3%
IGROV1 ovarian
  growth: 90.1%
OVCAR-3 ovarian
  growth: 105%
HS 578T breast
  growth: 89.3%
NCI/ADR-RES ovarian
  growth: 99.3%
T-47D breast
  growth: 89.5%
BT-549 breast
  growth: 96.3%
MDA-MB-435 melanoma
  growth: 103%
SW-620 colon
  growth: 98.8%
MCF7 breast
  growth: 86.5%
HCT-116 colon
  growth: 86.6%
KM12 colon
  growth: 104%

## Cc1cccc(Oc2ccc(Nc3ncnc4ccc(NC(=O)CNCCO)cc34)cc2Cl)c1
SR leukemia
  growth: 5.67% (active)
RPMI-8226 leukemia
  growth: 71.7%
OVCAR-8 ovarian
  growth: 66.7%
OVCAR-5 ovarian
  growth: 78.8%
OVCAR-4 ovarian
  growth: 67.7%
SK-OV-3 ovarian
  growth: 10.8%
IGROV1 ovarian
  growth: 9.02% (active)
OVCAR-3 ovarian
  growth: 49.7%
HS 578T breast
  growth: 83.5%
NCI/ADR-RES ovarian
  growth: 76.1%
T-47D breast
  growth: 35.7%
BT-549 breast
  growth: 73.4%
SW-620 colon
  growth: 77.9%
MCF7 breast
  growth: 47.1%
HCT-116 colon
  growth: 37.2%
HCC-2998 colon
  growth: 66.8%
KM12 colon
  growth: 76.8%
